Measurements: PubChem BioAssay (EPA / NIEHS)
Values joined by “and” are separate entries in the source; they are usually repeats but may differ in a detail not shown here. Identical values can stand only once. More than one record can exist for a structure, and the calls need not agree. Active and inactive are the calls of the source. The calls were made as follows: active = hit-call score of the fitted dose curve at least 0.9, where 1 is the maximum; inactive = score below 0.9.

Experiments:
Conditions in all cases: mRNA level, 48 h; actives raise or lower the signal
MYC, MYC (gene 4609) = test: LTEA_HepaRG_MYC: Life Technologies and Expression Analysis (LTEA) Assay for MYC using HepaRG (AID 2283518)
Outline: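 HepaRG, ~100,000 cells/well, collagen I; 48 h plating; serum-free induction medium; 48 h dosing, duplicate, 100 uM top, half-log, 0.5% DMSO; total RNA → qRT-PCR MYC; gain/loss fit vs DMSO.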

[1] = read-out: matrix metalloproteinase-3 (MMP3), MMP3 (gene 4314); test: LTEA_HepaRG_MMP3: Life Technologies and Expression Analysis (LTEA) Assay for matrix metalloproteinase-3 (MMP3) using HepaRG (AID 2283519)
Outline: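 qRT-PCR read-out of MMP3 mRNA (normalised to three housekeeping genes) in HepaRG liver cells after 48 h chemical exposure; 8-point half-log series, top 100 uM, 0.5% DMSO vehicle. Bidirectional curve fitting against DMSO baseline.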

[2] = read-out: Paternally Expressed 10 (PEG10), PEG10 (gene 23089); test: LTEA_HepaRG_PEG10: Life Technologies and Expression Analysis (LTEA) Assay for Paternally Expressed 10 (PEG10) using HepaRG (AID 2283520);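 as to AC50: differentiated HepaRG human liver cells in serum-free induction medium with 0.5% DMSO; PEG10 transcript by qRT-PCR normalised to ACTB GAPDH and POLR2A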
Outline: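 PEG10 transcript measured by Fluidigm qRT-PCR, normalized to three housekeeping genes, in HepaRG cells treated 48 h (highest 100 uM, half-log steps, 0.5% DMSO vehicle). Cells plated 48 h before switching to serum-free induction medium.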

[3] = read-out: Protein phosphatase 2A (PPP2R4), PTPA (gene 5524); test: LTEA_HepaRG_PPP2R4: Life Technologies and Expression Analysis (LTEA) Assay for Protein phosphatase 2A (PPP2R4) using HepaRG (AID 2283522)
Outline: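 Expression was quantified by Fluidigm qRT-PCR normalised to three housekeeping genes after 48 h treatment. Human HepaRG cells received an 8-point series from 100 µM downward by half-logs, in duplicate with 0.5% DMSO vehicle and 1 mM phenobarbital as induction control.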

[4] = read-out: Phosphatase and tensin (PTEN), PTEN (gene 5728); test: LTEA_HepaRG_PTEN: Life Technologies and Expression Analysis (LTEA) Assay for Phosphatase and tensin (PTEN) using HepaRG (AID 2283523)
Outline: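 HepaRG, 48 h exposure, 8-pt half-log series from 100 uM top, 0.5% DMSO vehicle, duplicates. Readout: Fluidigm qRT-PCR of PTEN transcript; housekeeping normalization (ACTB, GAPDH, POLR2A). Gain or loss fitted relative to DMSO baseline.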

[5] = read-out: Pyruvate Dehydrogenase Kinase 4 (PDK4), PDK4 (gene 5166); test: LTEA_HepaRG_PDK4: Life Technologies and Expression Analysis (LTEA) Assay for Pyruvate Dehydrogenase Kinase 4 (PDK4) using HepaRG (AID 2283525)
Outline: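 HepaRG (human liver line), 48 h chemical exposure, 8-pt half-log CRC top 100 uM, 0.5% DMSO vehicle, duplicates. Readout: TaqMan qRT-PCR of PDK4 mRNA, housekeeping-normalized; gain/loss fit relative to DMSO baseline.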

[6] = read-out: NAD(P)H dehydrogenase [quinone] 1 (NQO1), NQO1 (gene 1728); test: LTEA_HepaRG_NQO1: Life Technologies and Expression Analysis (LTEA) Assay for NAD(P)H dehydrogenase [quinone] 1 (NQO1) using HepaRG (AID 2283526)
Outline: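 NQO1 transcript induction or loss measured by TaqMan qRT-PCR, referenced to three housekeeping genes and fitted bidirectionally against 0.5% DMSO. HepaRG cultures exposed 48 h, duplicate, eight-point half-log series, top 100 uM.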

[7] = read-out: Nuclear factor erythroid 2-related factor 2 (Homo sapiens) (UniProt Q16236); test: LTEA_HepaRG_NFE2L2: Life Technologies and Expression Analysis (LTEA) Assay for Nuclear factor erythroid 2-related factor 2 (NFE2L2) Transcription Factor using HepaRG (AID 2283527)
Outline: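 HepaRG, 48 h dosing, 8-pt half-log series from 100 uM in 0.5% DMSO, duplicates. Read-out: NFE2L2 mRNA by qRT-PCR (ACTB/GAPDH/POLR2A normalization). Bidirectional curve fit vs DMSO baseline.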

[8] = read-out: Signal transducer and activator of transcription 3 (Homo sapiens) (UniProt P40763); test: LTEA_HepaRG_STAT3: Life Technologies and Expression Analysis (LTEA) Assay for Signal transducer and activator of transcription (STAT3) using HepaRG (AID 2283529)
Outline: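 HepaRG, 48 h exposure, 8-pt half-log series (top 100 uM), 0.5% DMSO vehicle, duplicates. Readout: STAT3 transcript by Fluidigm qRT-PCR, housekeeping-normalized; bidirectional fit vs DMSO baseline.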

[9] = read-out: solute carrier (SLCO1B1), SLCO1B1 (gene 10599); test: LTEA_HepaRG_SLCO1B1: Life Technologies and Expression Analysis (LTEA) Assay for solute carrier (SLCO1B1) using HepaRG (AID 2283530)
Outline: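 HepaRG, serum-free induction medium, 48 h dosing, 8-pt half-log from 100 uM, 0.5% DMSO vehicle, duplicates. Readout: SLCO1B1 mRNA, qRT-PCR, ACTB/GAPDH/POLR2A normalization; up or down fit vs DMSO.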

[10] = read-out: sulfotransferase 2A1 (SULT2A1), SULT2A1 (gene 6822); test: LTEA_HepaRG_SULT2A1: Life Technologies and Expression Analysis (LTEA) Assay for sulfotransferase 2A1 (SULT2A1) using HepaRG (AID 2283531)
Outline: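 Transcript levels of SULT2A1, quantified by qRT-PCR and normalized to three housekeeping genes, serve as the readout. Human HepaRG cultures receive test chemicals for 48 h at up to 100 uM in half-log steps, with 0.5% DMSO vehicle.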

[11] = read-out: Transforming Growth Factor (TGFA), TGFA (gene 7039); test: LTEA_HepaRG_TGFA: Life Technologies and Expression Analysis (LTEA) Assay for Transforming Growth Factor (TGFA) using HepaRG (AID 2283532)
Outline: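 qRT-PCR read-out of TGFA transcript, normalized to three housekeeping genes, fitted bidirectionally against 0.5% DMSO baseline. Human HepaRG cultures received chemicals for 48 h at eight half-log concentrations, top 100 uM.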

[12] = read-out: Transforming Growth Factor (TGFB1), TGFB1 (gene 7040); test: LTEA_HepaRG_TGFB1: Life Technologies and Expression Analysis (LTEA) Assay for Transforming Growth Factor (TGFB1) Transporter using HepaRG (AID 2283533)
Outline: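 HepaRG, 48 h post-plating, switched to serum-free induction medium; chemicals 100 uM top, half-log, 8 pts, 0.5% DMSO, dup; 48 h exposure; RNA → Fluidigm TaqMan qRT-PCR; norm ACTB/GAPDH/POLR2A; bidirectional fit vs DMSO.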

TIMP1, TIMP1 (gene 7076) = test: LTEA_HepaRG_TIMP1: Life Technologies and Expression Analysis (LTEA) Assay for TIMP1 using HepaRG (AID 2283534)
Outline: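 Readout is TIMP1 mRNA level measured by qRT-PCR and normalized to three housekeeping genes. Human HepaRG cells were treated for 48 h in duplicate at eight concentrations up to 100 uM (0.5% DMSO); gain or loss fitted against DMSO.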

[13] = read-out: Tumor necrosis factor receptor 1 (TNFRSF1A), TNFRSF1A (gene 7132); test: LTEA_HepaRG_TNFRSF1A: Life Technologies and Expression Analysis (LTEA) Assay for Tumor necrosis factor receptor 1 (TNFRSF1A) using HepaRG (AID 2283535)
Outline: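 Read-out is TNFRSF1A transcript level by TaqMan qRT-PCR, normalized to three housekeeping genes, scored as gain or loss of signal versus 0.5% DMSO. Human HepaRG cells received test chemicals for 48 h at up to 100 uM (half-log series).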

[14] = read-out: Thyroid Hormone Responsive (THRSP), THRSP (gene 7069); test: LTEA_HepaRG_THRSP: Life Technologies and Expression Analysis (LTEA) Assay for Thyroid Hormone Responsive (THRSP) using HepaRG (AID 2283536)
Outline: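 qRT-PCR read-out (Fluidigm TaqMan), housekeeping-normalized (ACTB/GAPDH/POLR2A). HepaRG, 48 h chemical exposure, 8-pt half-log series from 100 uM in 0.5% DMSO, duplicates. Bidirectional curve fit vs 0.5% DMSO baseline.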

[15] = read-out: Nuclear factor NF-kappa-B p105 subunit (Homo sapiens) (UniProt P19838); test: LTEA_HepaRG_NFKB1: Life Technologies and Expression Analysis (LTEA) Assay for Nuclear Factor Kappa B Subunit 1 (NFKB1) using HepaRG (AID 2283521);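 also: differentiated human HepaRG liver cells in serum-free induction medium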
Outline: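 NFKB1 transcript was measured by TaqMan qRT-PCR on Fluidigm arrays, normalised to three housekeeping genes and fitted in both directions against 0.5% DMSO. HepaRG cells were dosed in duplicate for 48 h in serum-free induction medium, eight half-log steps from 100 uM.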

[16] = read-out: Cellular tumor antigen p53 (Homo sapiens) (UniProt P04637); test: LTEA_HepaRG_TP53: Life Technologies and Expression Analysis (LTEA) Assay for Tumor Protein P53 (TP53) using HepaRG (AID 2283537)
Outline: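 TP53 transcript measured by qRT-PCR, normalized to three housekeeping genes, after 48 h treatment of human HepaRG cultures with chemicals from 100 uM downward in half-log steps (0.5% DMSO vehicle, serum-free induction medium). Up- or down-regulation fitted against DMSO.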

[17] = read-out: succinate dehydrogenase complex iron sulfur subunit B (SDHB), SDHB (gene 6390); test: LTEA_HepaRG_SDHB: Life Technologies and Expression Analysis (LTEA) Assay for succinate dehydrogenase complex iron sulfur subunit B (SDHB) using HepaRG (AID 2283528)
Outline: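 SDHB transcript level read by TaqMan qRT-PCR, housekeeping-normalised (ACTB, GAPDH, POLR2A), after 48 h chemical treatment of plated HepaRG cells; eight concentrations top 100 uM, half-log steps, 0.5% DMSO, duplicates; fitted both directions against DMSO.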

Measured: AC50

Nuclear factor NF-kappa-B p105 subunit (Homo sapiens), sequence (P19838 whole entry, looked up): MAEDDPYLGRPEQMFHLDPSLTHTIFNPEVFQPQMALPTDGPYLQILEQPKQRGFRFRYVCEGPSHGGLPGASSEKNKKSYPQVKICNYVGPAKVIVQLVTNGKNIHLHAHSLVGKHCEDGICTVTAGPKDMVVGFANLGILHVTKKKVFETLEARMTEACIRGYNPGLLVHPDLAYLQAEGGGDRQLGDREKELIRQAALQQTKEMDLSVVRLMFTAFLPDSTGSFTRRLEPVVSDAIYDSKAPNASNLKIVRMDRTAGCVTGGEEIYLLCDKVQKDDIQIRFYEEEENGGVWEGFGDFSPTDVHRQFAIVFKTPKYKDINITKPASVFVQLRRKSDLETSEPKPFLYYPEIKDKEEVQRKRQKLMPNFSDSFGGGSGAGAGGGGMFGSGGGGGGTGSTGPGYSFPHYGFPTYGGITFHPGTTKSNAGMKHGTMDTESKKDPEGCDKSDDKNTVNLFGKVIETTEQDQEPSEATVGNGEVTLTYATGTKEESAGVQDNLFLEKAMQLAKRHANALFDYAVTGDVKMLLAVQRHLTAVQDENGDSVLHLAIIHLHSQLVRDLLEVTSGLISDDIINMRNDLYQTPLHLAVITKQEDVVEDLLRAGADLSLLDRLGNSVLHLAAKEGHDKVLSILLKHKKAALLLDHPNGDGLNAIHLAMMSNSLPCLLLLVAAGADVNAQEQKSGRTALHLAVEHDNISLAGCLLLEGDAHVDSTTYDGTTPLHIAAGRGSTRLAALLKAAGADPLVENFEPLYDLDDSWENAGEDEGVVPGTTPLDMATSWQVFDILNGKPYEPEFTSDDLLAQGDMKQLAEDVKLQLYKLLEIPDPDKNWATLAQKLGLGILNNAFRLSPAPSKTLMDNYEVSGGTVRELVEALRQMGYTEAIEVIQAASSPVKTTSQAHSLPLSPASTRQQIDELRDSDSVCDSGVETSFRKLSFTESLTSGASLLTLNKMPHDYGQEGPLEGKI
Signal transducer and activator of transcription 3 (Homo sapiens), sequence (P40763 whole entry, looked up): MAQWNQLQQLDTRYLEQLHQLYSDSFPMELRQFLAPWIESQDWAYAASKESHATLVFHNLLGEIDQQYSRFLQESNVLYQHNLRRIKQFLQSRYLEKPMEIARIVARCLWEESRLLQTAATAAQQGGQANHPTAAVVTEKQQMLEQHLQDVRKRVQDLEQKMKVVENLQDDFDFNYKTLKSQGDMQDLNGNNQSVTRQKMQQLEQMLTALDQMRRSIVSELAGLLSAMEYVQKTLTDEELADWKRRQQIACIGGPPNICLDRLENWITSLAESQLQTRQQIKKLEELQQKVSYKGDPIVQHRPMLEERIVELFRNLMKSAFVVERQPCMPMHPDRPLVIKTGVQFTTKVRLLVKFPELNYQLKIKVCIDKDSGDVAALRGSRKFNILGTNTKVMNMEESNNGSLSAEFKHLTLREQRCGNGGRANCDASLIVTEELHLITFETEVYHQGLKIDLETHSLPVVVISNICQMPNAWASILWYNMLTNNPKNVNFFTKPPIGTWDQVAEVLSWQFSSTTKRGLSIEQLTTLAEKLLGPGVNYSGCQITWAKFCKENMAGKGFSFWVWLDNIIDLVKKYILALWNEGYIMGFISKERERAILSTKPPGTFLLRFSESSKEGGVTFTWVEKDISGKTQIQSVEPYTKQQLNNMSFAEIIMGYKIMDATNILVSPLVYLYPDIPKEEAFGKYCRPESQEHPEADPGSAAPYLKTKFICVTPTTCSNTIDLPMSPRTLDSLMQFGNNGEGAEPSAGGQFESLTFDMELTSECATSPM
Nuclear factor erythroid 2-related factor 2 (Homo sapiens), sequence (Q16236 whole entry, looked up): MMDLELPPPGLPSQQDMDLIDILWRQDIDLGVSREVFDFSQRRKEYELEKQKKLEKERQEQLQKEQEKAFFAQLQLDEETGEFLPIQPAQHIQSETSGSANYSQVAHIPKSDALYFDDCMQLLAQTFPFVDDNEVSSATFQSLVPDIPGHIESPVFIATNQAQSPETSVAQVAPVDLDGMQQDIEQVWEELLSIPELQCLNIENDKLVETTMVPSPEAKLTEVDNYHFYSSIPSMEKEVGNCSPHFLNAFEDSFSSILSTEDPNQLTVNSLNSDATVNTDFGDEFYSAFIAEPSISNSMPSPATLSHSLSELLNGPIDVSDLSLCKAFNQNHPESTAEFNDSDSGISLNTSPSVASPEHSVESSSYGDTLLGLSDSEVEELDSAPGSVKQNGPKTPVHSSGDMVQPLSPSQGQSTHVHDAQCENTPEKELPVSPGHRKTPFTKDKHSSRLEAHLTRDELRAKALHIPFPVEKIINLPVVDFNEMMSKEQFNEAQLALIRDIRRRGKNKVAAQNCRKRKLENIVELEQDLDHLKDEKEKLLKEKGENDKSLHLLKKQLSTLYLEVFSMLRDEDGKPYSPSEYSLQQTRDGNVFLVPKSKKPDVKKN
Cellular tumor antigen p53 (Homo sapiens), sequence (P04637 whole entry, looked up): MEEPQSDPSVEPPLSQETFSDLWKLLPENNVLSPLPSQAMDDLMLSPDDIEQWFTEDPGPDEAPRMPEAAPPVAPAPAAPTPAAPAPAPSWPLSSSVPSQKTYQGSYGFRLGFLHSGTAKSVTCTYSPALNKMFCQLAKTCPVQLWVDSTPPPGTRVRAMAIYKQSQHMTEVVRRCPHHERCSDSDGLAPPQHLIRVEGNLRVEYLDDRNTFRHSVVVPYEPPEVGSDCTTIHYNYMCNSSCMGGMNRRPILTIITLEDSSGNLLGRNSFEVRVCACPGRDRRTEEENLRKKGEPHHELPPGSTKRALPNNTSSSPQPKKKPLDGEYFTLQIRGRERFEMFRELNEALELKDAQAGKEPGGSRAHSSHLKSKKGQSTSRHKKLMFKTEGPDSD

S=C(S)NCCNC(=S)S.[Mn+2].[S-]C([S-])=NCCN=C([S-])[S-].[Zn+2]
active: MYC, MYC (gene 4609) 4.59 µM and 3.61 µM | [2] 110 nM and 262 nM and 190 nM | [3] 960 nM and 2.26 µM | [4] 1.75 µM and 2.98 µM and 2.22 µM | [5] 3.66 µM and 3.63 µM | [6] 0.903 µM | [7] 255 nM and 539 nM | [8] 809 nM and 549 nM and 297 nM | [9] 1.25 µM and 1.22 µM and 1.54 µM | [10] 1.2 µM and 1.29 µM and 1.56 µM | [11] 4.16 µM and 3.27 µM and 4.59 µM | TIMP1, TIMP1 (gene 7076) 6.38 µM | [13] 1.21 µM and 2.33 µM | [14] 699 nM and 352 nM and 513 nM
inactive: MYC, MYC (gene 4609) | [1] | [5] | [6] | [7] | [12] | TIMP1, TIMP1 (gene 7076) | [13]

CCSC(=O)N(CC(C)C)CC(C)C
inactive: MYC, MYC (gene 4609) | [1] | [2] | [15] | [3] | [4] | [5] | [6] | [7] | [8] | [9] | [10] | [11] | [12] | TIMP1, TIMP1 (gene 7076) | [13] | [14] | [16]

C[C@]12C[C@H](O)[C@H]3[C@@H](CCC4=CC(=O)CC[C@@]43C)[C@@H]1CC[C@@H]2C(=O)CO
active: [9] 50 µM | [10] 66.4 µM | [14] 50 µM
inactive: MYC, MYC (gene 4609) | [1] | [2] | [15] | [3] | [4] | [5] | [6] | [7] | [8] | [11] | [12] | TIMP1, TIMP1 (gene 7076) | [13] | [16]

CCCN(CCC)c1c([N+](=O)[O-])cc(C(F)(F)F)c(N)c1[N+](=O)[O-]
inactive: [1] | [15] | [3] | [4] | [5] | [6] | [7] | [17] | [8] | [9] | [10] | [11] | TIMP1, TIMP1 (gene 7076) | [13] | [16]
active: MYC, MYC (gene 4609) 50 µM | [2] 17.4 µM | [12] 50 µM | [14] 22.5 µM

CCCCC(CC)CN1C(=O)C2C3C=CC(C3)C2C1=O (configuration not stated)
active: [2] 1.98 µM | [3] 50 µM | [5] 81.3 µM | [10] 86.1 µM | [12] 78.8 µM | [14] 22.9 µM
inactive: MYC, MYC (gene 4609) | [1] | [15] | [4] | [6] | [7] | [8] | [9] | [11] | TIMP1, TIMP1 (gene 7076) | [13] | [16]

O=C(Nc1ccc([N+](=O)[O-])cc1Cl)c1cc(Cl)ccc1O
inactive: [15] | [7] | [14] | [16]
active: MYC, MYC (gene 4609) 2.28 µM | [1] 4.24 µM | [2] 1.99 µM | [3] 3.47 µM | [4] 4.53 µM | [5] 4.31 µM | [6] 13.4 µM | [17] 2.68 µM | [8] 2.9 µM | [9] 3.28 µM | [10] 5.12 µM | [11] 1.93 µM | [12] 3.95 µM | TIMP1, TIMP1 (gene 7076) 3.18 µM | [13] 10.1 µM

O=C(c1ccc(O)cc1O)c1ccc(O)cc1O
inactive: MYC, MYC (gene 4609) | [1] | [2] | [15] | [3] | [4] | [5] | [6] | [7] | [8] | [9] | [10] | [11] | [12] | TIMP1, TIMP1 (gene 7076) | [13] | [14] | [16]
